The whole screen tested about 5,500 compounds, of which about 2,000 (36%) were called active. Roughly 18% stayed inconclusive and do not appear here. Some of the results follow. Unmarked numbers belong to inactive results. No stated cut-off is given here; in the data, active means normalized growth mostly below about 0.91 (no sharp cut-off); inconclusive means no clear call, values can overlap the other calls; inactive means mostly above about 0.92.
Assay: chemical genetic growth profiling, strain panel (AID 1159580);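 further: tested at 20 µM; growth read once vehicle control cultures reached saturation at 30 °C; 1 = growth at the plate median or of vehicle wells; lower values mean less growth of the strain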
Settings: growth OD
[1] = S. cerevisiae deletion strains, locus YAL013W, strain DEP1, hits give low values
[2] = S. cerevisiae deletion strains, locus YDR150W, strain NUM1, hits give low values
[3] = S. cerevisiae deletion strains, locus YGR229C, strain SMI1, hits give low values
[4] = S. cerevisiae deletion strains, locus YNL153C, strain GIM3, hits give low values
[5] = S. cerevisiae deletion strains, locus YNL322C, strain KRE1, hits give low values
[6] = S. cerevisiae deletion strains, locus YBR229C, strain ROT2, hits give low values
[7] = S. cerevisiae deletion strains, locus YDL101C, strain DUN1, hits give low values
[8] = S. cerevisiae deletion strains, locus YEL061C, strain CIN8, hits give low values
[9] = S. cerevisiae deletion strains, locus YGR078C, strain PAC10, hits give low values
[10] = S. cerevisiae deletion strains, locus YHR030C, strain SLT2, hits give low values
[11] = S. cerevisiae deletion strains, locus YHR087W, strain rtc3, hits give low values
[12] = S. cerevisiae deletion strains, locus YJR043C, strain POL32, hits give low values
[13] = S. cerevisiae deletion strains, locus YJR075W, strain HOC1, hits give low values
[14] = S. cerevisiae deletion strains, locus YKL190W, strain CNB1, hits give low values
[15] = S. cerevisiae deletion strains, locus YLR039C, strain RIC1, hits give low values
[16] = S. cerevisiae deletion strains, locus YLR058C, strain SHM2 (second series), hits give low values
[17] = S. cerevisiae deletion strains, locus YLR085C, strain ARP6, hits give low values
[18] = S. cerevisiae deletion strains, locus YLR262C, strain YPT6, hits give low values
[19] = S. cerevisiae deletion strains, locus YML094W, strain GIM5, hits give low values
[20] = S. cerevisiae deletion strains, locus YMR219W, strain ESC1, hits give low values
[21] = S. cerevisiae deletion strains, locus YMR263W, strain SAP30, hits give low values
[22] = S. cerevisiae deletion strains, locus YMR307W, strain GAS1, hits give low values
[23] = S. cerevisiae deletion strains, locus YNL298W, strain CLA4 (second series), hits give low values
[24] = S. cerevisiae deletion strains, locus YNR030W, strain Alg12, hits give low values
[25] = S. cerevisiae deletion strains, locus YPL055C, strain LGE1, hits give low values
[26] = S. cerevisiae deletion strains, locus YPL241C, strain CIN2, hits give low values
[27] = S. cerevisiae deletion strains, locus YPR135W, strain CTF4, hits give low values
[28] = S. cerevisiae strains, strain wild type, hits give low values
[29] = S. cerevisiae deletion strains, locus YNL128W, strain TEP1, hits give low values

SMILES: Clc1ccc(N2CC3CCC(C2)N3)nn1
- normalized growth [1]: 1.04
- normalized growth (S. cerevisiae deletion strains, locus YAL040C, strain CLN3, hits give low values): 1.01
- normalized growth (S. cerevisiae deletion strains, locus YCL061C, strain MRC1 (second series), hits give low values): 1.01
- normalized growth [2]: 1
- normalized growth (S. cerevisiae deletion strains, locus YDR363W, strain ESC2, hits give low values): 1.01
- normalized growth (S. cerevisiae deletion strains, locus YER002W, strain NOP16, hits give low values): 1
- normalized growth [3]: 1.03
- normalized growth [4]: 1.01
- normalized growth (S. cerevisiae deletion strains, locus YNL175C, strain NOP13, hits give low values): 0.995
- normalized growth (S. cerevisiae deletion strains, locus YNL197C, strain WHI3, hits give low values): 1
- normalized growth (S. cerevisiae deletion strains, locus YNL224C, strain SQS1, hits give low values): 1
- normalized growth [5]: 1.04
- normalized growth (S. cerevisiae deletion strains, locus YOR083W, strain WHI5 (second series), hits give low values): 0.959

SMILES: NC(=S)N/N=C\c1ccccc1
- normalized growth [1]: 0.991
- normalized growth [6]: 1.02
- normalized growth [7]: 0.987
- normalized growth [2]: 0.963
- normalized growth [8]: 0.902 (active)
- normalized growth [9]: 1.02
- normalized growth [10]: 0.823
- normalized growth [11]: 1.06
- normalized growth [12]: 1
- normalized growth [13]: 1.04
- normalized growth [14]: 0.973
- normalized growth [15]: 1.13
- normalized growth [16]: 1.01
- normalized growth [17]: 0.301 (active)
- normalized growth [18]: 1.08
- normalized growth [19]: 0.872
- normalized growth [20]: 1
- normalized growth [21]: 0.982
- normalized growth [22]: 0.579 (active)
- normalized growth [4]: 0.971
- normalized growth [23]: 0.836 (active)
- normalized growth [5]: 1.03
- normalized growth [24]: 0.925
- normalized growth [25]: 0.872
- normalized growth [26]: 0.983
- normalized growth [27]: 0.886
- normalized growth [28]: 0.974

SMILES: CCOC(=O)N/N=C\c1cccs1
- normalized growth [1]: 0.995
- normalized growth [6]: 1
- normalized growth [7]: 0.982
- normalized growth [2]: 0.996
- normalized growth [8]: 1
- normalized growth [9]: 1
- normalized growth [10]: 1.05
- normalized growth [11]: 0.992
- normalized growth [12]: 0.984
- normalized growth [13]: 0.972
- normalized growth [14]: 1.01
- normalized growth [15]: 1.07
- normalized growth [16]: 1.02
- normalized growth [17]: 1.01
- normalized growth [18]: 1.05
- normalized growth [19]: 0.996
- normalized growth [20]: 1
- normalized growth [21]: 0.997
- normalized growth [22]: 1.02
- normalized growth [29]: 1
- normalized growth [4]: 0.996
- normalized growth [23]: 1.03
- normalized growth [5]: 1.01
- normalized growth [24]: 1
- normalized growth [25]: 1.01
- normalized growth [26]: 0.993
- normalized growth [27]: 0.948
- normalized growth [28]: 1.01

SMILES: NC(=S)N/N=C\c1cccs1
- normalized growth [1]: 0.984
- normalized growth [6]: 0.96
- normalized growth [7]: 0.979
- normalized growth [2]: 0.962
- normalized growth [8]: 0.945
- normalized growth [9]: 0.98
- normalized growth [3]: 1.01
- normalized growth [10]: 0.992
- normalized growth [11]: 1.02
- normalized growth [12]: 0.973
- normalized growth [13]: 0.829 (active)
- normalized growth [14]: 1
- normalized growth [15]: 1.11
- normalized growth [16]: 1
- normalized growth [17]: 0.562 (active)
- normalized growth [18]: 1.08
- normalized growth [19]: 0.92
- normalized growth [20]: 0.873 (active)
- normalized growth [21]: 0.997
- normalized growth [29]: 1
- normalized growth [4]: 0.898 (active)
- normalized growth [23]: 0.955
- normalized growth [5]: 1.02
- normalized growth [24]: 0.737 (active)
- normalized growth [25]: 0.915
- normalized growth [26]: 1.06
- normalized growth [27]: 1.02
- normalized growth [28]: 1

From PubChem BioAssay AID1159580 (chemical genetic matrix, 2015)
